Out of some 5,500 compounds screened, about 2,000 (36%) were called active. Not shown: some 18% with an inconclusive outcome. No stated cut-off is given here; in the data, active means normalized growth mostly below about 0.91 (no sharp cut-off); inconclusive means no clear call, values can overlap the other calls; inactive means mostly above about 0.92. The list shows a part of the results.
Assay: chemical genetic growth profiling, strain panel (AID 1159580);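 further: tested at 20 µM; growth read once vehicle control cultures reached saturation at 30 °C; 1 = growth at the plate median or of vehicle wells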
Conditions: growth OD

Measured: normalized growth

CC(=O)O[C@@H]1CC2C(C)(C)[C@H](O)C[C@H](O)[C@]2(C)C2CC[C@@]3(C)[C@H](c4ccoc4)OC(=O)[C@H]4O[C@]43[C@@]21C (stereo not given in full)
inactive: S. cerevisiae deletion strains, locus YAL021C, strain ccr4, stronger effect = lower value 1.01 | S. cerevisiae deletion strains, locus YAL026C, strain drs2, stronger effect = lower value 0.993 | S. cerevisiae deletion strains, locus YAL030W, strain snc1, stronger effect = lower value 0.995 | S. cerevisiae deletion strains, locus YBL061C, strain skt5, stronger effect = lower value 0.988 | S. cerevisiae deletion strains, locus YBR009C, strain hhf1, stronger effect = lower value 0.974 | S. cerevisiae deletion strains, locus YBR021W, strain FUR4, stronger effect = lower value 0.959 | S. cerevisiae deletion strains, locus YBR023C, strain chs3, stronger effect = lower value 0.985 | S. cerevisiae deletion strains, locus YBR171W, strain sec66, stronger effect = lower value 0.986 | S. cerevisiae deletion strains, locus YBR229C, strain ROT2, stronger effect = lower value 0.952 | S. cerevisiae deletion strains, locus YBR231C, strain swc5, stronger effect = lower value 0.983 | S. cerevisiae deletion strains, locus YBR279W, strain paf1, stronger effect = lower value 0.988 | S. cerevisiae deletion strains, locus YCL011C, strain gbp2, stronger effect = lower value 0.984 | S. cerevisiae deletion strains, locus YCL016C, strain dcc1, stronger effect = lower value 0.996 | S. cerevisiae deletion strains, locus YCL029C, strain bik1, stronger effect = lower value 0.987 | S. cerevisiae deletion strains, locus YCL061C, strain MRC1, stronger effect = lower value 0.99 | S. cerevisiae deletion strains, locus YCL069W, strain vba3, stronger effect = lower value 0.989 | S. cerevisiae deletion strains, locus YCR088W, strain abp1, stronger effect = lower value 0.995 | S. cerevisiae deletion strains, locus YDL005C, strain med2, stronger effect = lower value 0.985 | S. cerevisiae deletion strains, locus YDL035C, strain GPR1, stronger effect = lower value 0.982 | S. cerevisiae deletion strains, locus YDL040C, strain nat1, stronger effect = lower value 0.984 | S. cerevisiae deletion strains, locus YDL074C, strain BRE1, stronger effect = lower value 0.987 | S. cerevisiae deletion strains, locus YDL101C, strain DUN1, stronger effect = lower value 1 | S. cerevisiae deletion strains, locus YDL185W, strain tfp1, stronger effect = lower value 0.981 | S. cerevisiae deletion strains, locus YDL192W, strain arf1, stronger effect = lower value 0.988 | S. cerevisiae deletion strains, locus YDR001C, strain nth1, stronger effect = lower value 0.979 | S. cerevisiae deletion strains, locus YDR069C, strain doa4, stronger effect = lower value 0.983 | S. cerevisiae deletion strains, locus YDR101C, strain arx1, stronger effect = lower value 0.957 | S. cerevisiae deletion strains, locus YDR137W, strain rgp1, stronger effect = lower value 1.03 | S. cerevisiae deletion strains, locus YDR159W, strain sac3, stronger effect = lower value 0.968 | S. cerevisiae deletion strains, locus YDR162C, strain NBP2, stronger effect = lower value 0.993 | S. cerevisiae deletion strains, locus YDR195W, strain ref2 0.935 | S. cerevisiae deletion strains, locus YDR297W, strain sur2, stronger effect = lower value 0.996 | S. cerevisiae deletion strains, locus YDR318W, strain mcm21, stronger effect = lower value 0.995 | S. cerevisiae deletion strains, locus YDR334W, strain swr1, stronger effect = lower value 0.99 | S. cerevisiae deletion strains, locus YDR335W, strain msn5, stronger effect = lower value 0.989 | S. cerevisiae deletion strains, locus YDR388W, stronger effect = lower value 0.994 | S. cerevisiae deletion strains, locus YDR392W, strain spt3, stronger effect = lower value 0.913 | S. cerevisiae deletion strains, locus YDR502C, strain sam2, stronger effect = lower value 1 | S. cerevisiae deletion strains, locus YEL003W, strain gim4, stronger effect = lower value 0.987 | S. cerevisiae deletion strains, locus YEL037C, strain rad23, stronger effect = lower value 0.987 | S. cerevisiae deletion strains, locus YEL061C, strain CIN8 (second series), stronger effect = lower value 0.977 | S. cerevisiae deletion strains, locus YER015W, strain faa2, stronger effect = lower value 0.981 | S. cerevisiae deletion strains, locus YER016W, strain bim1, stronger effect = lower value 0.99 | S. cerevisiae deletion strains, locus YER110C, stronger effect = lower value 0.978 | S. cerevisiae deletion strains, locus YER111C, strain swi4, stronger effect = lower value 0.976 | S. cerevisiae deletion strains, locus YER155C, strain BEM2 (second series), stronger effect = lower value 0.997 | S. cerevisiae deletion strains, locus YER155C, strain BEM2, stronger effect = lower value 1 | S. cerevisiae deletion strains, locus YER167W, strain BCK2, stronger effect = lower value 0.98 | S. cerevisiae deletion strains, locus YFR010W, strain ubp6, stronger effect = lower value 0.983 | S. cerevisiae deletion strains, locus YGL078C, strain dbp3, stronger effect = lower value 1 | S. cerevisiae deletion strains, locus YGL086W, strain mad1, stronger effect = lower value 0.996 | S. cerevisiae deletion strains, locus YGL167C, strain pmr1, stronger effect = lower value 0.995 | S. cerevisiae deletion strains, locus YGL173C, strain kem1, stronger effect = lower value 0.962 | S. cerevisiae deletion strains, locus YGL227W, strain vid30, stronger effect = lower value 0.986 | S. cerevisiae deletion strains, locus YGL240W, strain doc1, stronger effect = lower value 0.971 | S. cerevisiae deletion strains, locus YGL248W, strain PDE1, stronger effect = lower value 1.01 | S. cerevisiae deletion strains, locus YGL253W, strain hxk2, stronger effect = lower value 0.955 | S. cerevisiae deletion strains, locus YGR078C, strain PAC10, stronger effect = lower value 1.02 | S. cerevisiae deletion strains, locus YGR135W, strain pre9, stronger effect = lower value 1.06 | S. cerevisiae deletion strains, locus YGR252W, strain gcn5, stronger effect = lower value 1.07 | S. cerevisiae deletion strains, locus YHR013C, strain ard1, stronger effect = lower value 0.963 | S. cerevisiae deletion strains, locus YHR027C, strain rpn1, stronger effect = lower value 1 | S. cerevisiae deletion strains, locus YHR079C, strain IRE1 (second series), stronger effect = lower value 0.987 | S. cerevisiae deletion strains, locus YHR094C, strain hxt1, stronger effect = lower value 0.978 | S. cerevisiae deletion strains, locus YHR129C, strain ARP1, stronger effect = lower value 0.993 | S. cerevisiae deletion strains, locus YHR142W, strain chs7, stronger effect = lower value 0.98 | S. cerevisiae deletion strains, locus YHR200W, strain rpn10, stronger effect = lower value 0.983 | S. cerevisiae deletion strains, locus YIL066C, strain RNR3, stronger effect = lower value 0.965 | S. cerevisiae deletion strains, locus YIL073C, strain SPO22, stronger effect = lower value 0.997 | S. cerevisiae deletion strains, locus YIL125W, strain kgd1, stronger effect = lower value 0.946 | S. cerevisiae deletion strains, locus YIR030C, strain dcg1, stronger effect = lower value 0.985 | S. cerevisiae deletion strains, locus YJL092W, strain hpr5, stronger effect = lower value 0.984 | S. cerevisiae deletion strains, locus YJL095W, strain BCK1 (second series), stronger effect = lower value 1 | S. cerevisiae deletion strains, locus YJL095W, strain BCK1, stronger effect = lower value 1.05 | S. cerevisiae deletion strains, locus YJL115W, strain asf1, stronger effect = lower value 0.984 | S. cerevisiae deletion strains, locus YJL129C, strain trk1, stronger effect = lower value 0.979 | S. cerevisiae deletion strains, locus YJL134W, strain LCB3, stronger effect = lower value 0.987 | S. cerevisiae deletion strains, locus YJL154C, strain vps35, stronger effect = lower value 0.996 | S. cerevisiae deletion strains, locus YJL164C, strain tpk1, stronger effect = lower value 0.979 | S. cerevisiae deletion strains, locus YJL166W, strain qcr8, stronger effect = lower value 0.99 | S. cerevisiae deletion strains, locus YJL168C, strain set2, stronger effect = lower value 0.984 | S. cerevisiae deletion strains, locus YJL187C, strain SWE1 (second series), stronger effect = lower value 1.02 | S. cerevisiae deletion strains, locus YJL187C, strain SWE1, stronger effect = lower value 1 | S. cerevisiae deletion strains, locus YJR043C, strain POL32, stronger effect = lower value 0.963 | S. cerevisiae deletion strains, locus YKL009W, strain mrt4, stronger effect = lower value 0.988 | S. cerevisiae deletion strains, locus YKL068W, stronger effect = lower value 0.997 | S. cerevisiae deletion strains, locus YKL085W, strain MDH1 (second series), stronger effect = lower value 0.994 | S. cerevisiae deletion strains, locus YKL085W, strain MDH1, stronger effect = lower value 0.994 | S. cerevisiae deletion strains, locus YKL160W, strain elf1, stronger effect = lower value 1.02 | S. cerevisiae deletion strains, locus YKR001C, strain vps1, stronger effect = lower value 0.975 | S. cerevisiae deletion strains, locus YKR026C, strain gcn3, stronger effect = lower value 0.968 | S. cerevisiae deletion strains, locus YKR091W, strain srl3, stronger effect = lower value 0.983 | S. cerevisiae deletion strains, locus YLL001W, strain dnm1, stronger effect = lower value 0.984 | S. cerevisiae deletion strains, locus YLL026W, stronger effect = lower value 0.986 | S. cerevisiae deletion strains, locus YLL041C, strain sdh2, stronger effect = lower value 0.994 | S. cerevisiae deletion strains, locus YLR027C, strain aat2, stronger effect = lower value 0.993 | S. cerevisiae deletion strains, locus YLR039C, strain RIC1, stronger effect = lower value 1 | S. cerevisiae deletion strains, locus YLR058C, strain SHM2, stronger effect = lower value 0.982 | S. cerevisiae deletion strains, locus YLR102C, strain apc9, stronger effect = lower value 0.982 | S. cerevisiae deletion strains, locus YLR221C, strain rsa3, stronger effect = lower value 0.972 | S. cerevisiae deletion strains, locus YLR258W, strain gsy2, stronger effect = lower value 0.995 | S. cerevisiae deletion strains, locus YLR262C, strain YPT6 (second series), stronger effect = lower value 1 | S. cerevisiae deletion strains, locus YLR268W, strain sec22, stronger effect = lower value 0.976 | S. cerevisiae deletion strains, locus YLR320W, strain mms22, stronger effect = lower value 0.986 | S. cerevisiae deletion strains, locus YLR330W, strain CHS5, stronger effect = lower value 0.994 | S. cerevisiae deletion strains, locus YLR342W, strain FKS1, stronger effect = lower value 0.984 | S. cerevisiae deletion strains, locus YLR357W, strain rsc2, stronger effect = lower value 0.987 | S. cerevisiae deletion strains, locus YLR370C, strain arc18, stronger effect = lower value 0.994 | S. cerevisiae deletion strains, locus YLR371W, strain rom2, stronger effect = lower value 0.959 | S. cerevisiae deletion strains, locus YLR384C, strain iki3, stronger effect = lower value 0.994 | S. cerevisiae deletion strains, locus YLR418C, strain cdc73, stronger effect = lower value 1.03 | S. cerevisiae deletion strains, locus YML016C, strain PPZ1, stronger effect = lower value 0.968 | S. cerevisiae deletion strains, locus YML032C, strain rad52, stronger effect = lower value 0.963 | S. cerevisiae deletion strains, locus YML120C, strain ndi1, stronger effect = lower value 0.996 | S. cerevisiae deletion strains, locus YML124C, strain tub3, stronger effect = lower value 0.975 | S. cerevisiae deletion strains, locus YMR058W, strain fet3, stronger effect = lower value 0.989 | S. cerevisiae deletion strains, locus YMR078C, strain ctf18, stronger effect = lower value 0.988 | S. cerevisiae deletion strains, locus YMR125W, strain sto1, stronger effect = lower value 0.993 | S. cerevisiae deletion strains, locus YMR129W, stronger effect = lower value 1.01 | S. cerevisiae deletion strains, locus YMR205C, strain PFK2, stronger effect = lower value 0.967 | S. cerevisiae deletion strains, locus YMR223W, strain ubp8, stronger effect = lower value 1 | S. cerevisiae deletion strains, locus YMR231W, strain pep5, stronger effect = lower value 0.988 | S. cerevisiae deletion strains, locus YMR307W, strain GAS1, stronger effect = lower value 0.972 | S. cerevisiae deletion strains, locus YNL067W, strain RPL9B, stronger effect = lower value 1.02 | S. cerevisiae deletion strains, locus YNL071W, strain lat1, stronger effect = lower value 0.987 | S. cerevisiae deletion strains, locus YNL153C, strain GIM3, stronger effect = lower value 1.01 | S. cerevisiae deletion strains, locus YNL209W, strain ssb2, stronger effect = lower value 1 | S. cerevisiae deletion strains, locus YNL233W, strain BNI4, stronger effect = lower value 1.02 | S. cerevisiae deletion strains, locus YNL248C, strain rpa49, stronger effect = lower value 1.01 | S. cerevisiae deletion strains, locus YNL250W, strain rad50, stronger effect = lower value 1.02 | S. cerevisiae deletion strains, locus YNL271C, strain bni1, stronger effect = lower value 0.988 | S. cerevisiae deletion strains, locus YNL298W, strain CLA4, stronger effect = lower value 0.982 | S. cerevisiae deletion strains, locus YNL307C, strain MCK1, stronger effect = lower value 0.992 | S. cerevisiae deletion strains, locus YNL322C, strain KRE1 (second series), stronger effect = lower value 0.979 | S. cerevisiae deletion strains, locus YNL322C, strain KRE1, stronger effect = lower value 0.999 | S. cerevisiae deletion strains, locus YNR049C, strain mso1, stronger effect = lower value 0.994 | S. cerevisiae deletion strains, locus YNR052C, strain pop2, stronger effect = lower value 1.01 | S. cerevisiae deletion strains, locus YOL006C, strain TOP1, stronger effect = lower value 1.05 | S. cerevisiae deletion strains, locus YOL012C, strain htz1 0.767 | S. cerevisiae deletion strains, locus YOL147C, strain pex11, stronger effect = lower value 0.991 | S. cerevisiae deletion strains, locus YOR001W, strain rrp6, stronger effect = lower value 1.01 | S. cerevisiae deletion strains, locus YOR061W, strain CKA2, stronger effect = lower value 0.939 | S. cerevisiae deletion strains, locus YOR069W, strain VPS5, stronger effect = lower value 1 | S. cerevisiae deletion strains, locus YOR070C, strain gyp1, stronger effect = lower value 0.999 | S. cerevisiae deletion strains, locus YOR080W, strain dia2, stronger effect = lower value 0.989 | S. cerevisiae deletion strains, locus YOR083W, strain WHI5, stronger effect = lower value 1.02 | S. cerevisiae deletion strains, locus YOR106W, strain vam3, stronger effect = lower value 1 | S. cerevisiae deletion strains, locus YOR136W, strain idh2, stronger effect = lower value 0.993 | S. cerevisiae deletion strains, locus YOR144C, strain elg1, stronger effect = lower value 0.98 | S. cerevisiae deletion strains, locus YOR184W, strain ser1, stronger effect = lower value 0.967 | S. cerevisiae deletion strains, locus YOR265W, strain rbl2, stronger effect = lower value 0.999 | S. cerevisiae deletion strains, locus YOR270C, strain vph1, stronger effect = lower value 0.828 | S. cerevisiae deletion strains, locus YOR290C, strain snf2, stronger effect = lower value 0.923 | S. cerevisiae deletion strains, locus YOR316C, strain cot1, stronger effect = lower value 0.981 | S. cerevisiae deletion strains, locus YPL051W, strain arl3, stronger effect = lower value 1.03 | S. cerevisiae deletion strains, locus YPL055C, strain LGE1, stronger effect = lower value 0.957 | S. cerevisiae deletion strains, locus YPL078C, strain atp4, stronger effect = lower value 0.999 | S. cerevisiae deletion strains, locus YPL106C, strain sse1, stronger effect = lower value 1 | S. cerevisiae deletion strains, locus YPL240C, strain hsp82, stronger effect = lower value 1 | S. cerevisiae deletion strains, locus YPR119W, strain clb2, stronger effect = lower value 0.994 | S. cerevisiae deletion strains, locus YPR141C, strain kar3, stronger effect = lower value 0.982 | S. cerevisiae deletion strains, locus YPR163C, strain tif3, stronger effect = lower value 0.975 | S. cerevisiae deletion strains, locus YPR167C, strain met16, stronger effect = lower value 0.99 | S. cerevisiae deletion strains, strain wtn01, stronger effect = lower value 0.949 | S. cerevisiae strains, strain wild type, stronger effect = lower value 0.976

— PubChem BioAssay AID1159580 (chemical genetic matrix, 2015)
